In PubChem BioAssay (EPA / NIEHS):
Activity calls are given as the source filed them. The calls were made as follows: active = hit-call score of the fitted dose curve at least 0.9, where 1 is the maximum; inactive = score below 0.9.

Tests used:
Details in all cases: mRNA level, 48 h; actives raise or lower the signal
[1] = read-out: Cytochrome P450 (CYP2B6), CYP2B6 (gene 1555); test: LTEA_HepaRG_CYP2B6: Life Technologies and Expression Analysis (LTEA) Assay for Cytochrome P450 (CYP2B6) using HepaRG (AID 2283481)
Method in brief: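 CYP2B6 transcript level quantified by qRT-PCR against three housekeeping genes, fitted bidirectionally relative to DMSO. HepaRG cultures received chemicals for 48 h, 8-point half-log series from 100 uM in 0.5% DMSO, duplicate wells, serum-free induction medium.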

[2] = read-out: Cytochrome P450 2C19 (Homo sapiens) (UniProt P33261); test: LTEA_HepaRG_CYP2C19: Life Technologies and Expression Analysis (LTEA) Assay for CYP2C19 using HepaRG (AID 2283482)
Method in brief: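 CYP2C19 transcript levels by qRT-PCR, normalized to three housekeeping genes, in HepaRG cells after 48 h chemical exposure. Eight-point half-log series topping at 100 uM, 0.5% DMSO vehicle. Increases and decreases both fitted against DMSO.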

CYP2C8 (gene 1558) = test: LTEA_HepaRG_CYP2C8: Life Technologies and Expression Analysis (LTEA) Assay for CYP2C8 using HepaRG (AID 2283483)
Method in brief: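 HepaRG (human liver line), 48 h chemical exposure, 8-pt half-log series from 100 uM, 0.5% DMSO vehicle. Readout: CYP2C8 transcript by qRT-PCR, housekeeping-normalized. Bidirectional fit vs DMSO baseline.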

CYP2C9 (gene 1559) = test: LTEA_HepaRG_CYP2C9: Life Technologies and Expression Analysis (LTEA) Assay for CYP2C9 using HepaRG (AID 2283484)
Method in brief: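 HepaRG, 48 h dosing, 8-pt half-log series, top 100 uM, 0.5% DMSO vehicle. Read-out: CYP2C9 transcript by TaqMan qRT-PCR, housekeeping-normalized (ACTB/GAPDH/POLR2A). Gain or loss fitted vs DMSO baseline.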

CYP2E1 (gene 1571) = test: LTEA_HepaRG_CYP2E1: Life Technologies and Expression Analysis (LTEA) Assay for CYP2E1 using HepaRG (AID 2283485)
Method in brief: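 Assay uses 48 h exposure of HepaRG hepatic cells, eight concentrations to 100 uM. Expression of CYP2E1 is quantified by TaqMan qRT-PCR with ACTB, GAPDH and POLR2A normalization; curves fitted in both directions relative to vehicle.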

CYP4A11 (gene 1579) = test: LTEA_HepaRG_CYP4A11: Life Technologies and Expression Analysis (LTEA) Assay for CYP4A11 using HepaRG (AID 2283486)
Method in brief: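 Readout is CYP4A11 transcript level by qRT-PCR, normalized to three housekeeping genes and fitted bidirectionally against 0.5% DMSO. Human HepaRG cells were treated 48 h, in duplicate, with an 8-point half-log series topping at 100 uM.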

[3] = read-out: Cytochrome P450 3A4 (Homo sapiens) (UniProt P08684); test: LTEA_HepaRG_CYP3A4: Life Technologies and Expression Analysis (LTEA) Assay for CYP3A4 using HepaRG (AID 2283487)
Method in brief: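 HepaRG, 48 h exposure, 8-pt CRC from 100 uM (half-log), 0.5% DMSO, duplicates; serum-free induction medium. Readout: CYP3A4 mRNA, qRT-PCR, ACTB/GAPDH/POLR2A normalization. Bidirectional fit vs DMSO.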

[4] = read-out: DNA damage-inducible transcript 3 (DDIT3), DDIT3 (gene 1649); test: LTEA_HepaRG_DDIT3: Life Technologies and Expression Analysis (LTEA) Assay for DNA damage-inducible transcript 3 (DDIT3) using HepaRG (AID 2283488)
Method in brief: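 Eight-point concentration-response (100 uM highest, half-log dilutions) in HepaRG, 48 h, duplicate wells. Endpoint: qRT-PCR mRNA, normalized (ACTB, GAPDH, POLR2A), bidirectional fitting with DMSO as baseline.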

[5] = read-out: Pro-epidermal growth factor (Homo sapiens) (UniProt P01133); test: LTEA_HepaRG_EGF: Life Technologies and Expression Analysis (LTEA) Assay for Epidermal growth factor (EGF) using HepaRG (AID 2283489)
Method in brief: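 EGF transcript measured by Fluidigm TaqMan qRT-PCR with three housekeeping genes for normalization, 48 h after dosing HepaRG cultures in duplicate (top 100 uM, half-log steps, 0.5% DMSO vehicle). Gain or loss relative to DMSO fitted.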

[6] = read-out: Early growth response protein 1 (EGR1) transcription factor, EGR1 (gene 1958); test: LTEA_HepaRG_EGR1: Life Technologies and Expression Analysis (LTEA) Assay for Early growth response protein 1 (EGR1) transcription factor using HepaRG (AID 2283490)
Method in brief: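 HepaRG, 48 h exposure, 8-pt half-log series from 100 uM, 0.5% DMSO vehicle; EGR1 transcript by TaqMan qRT-PCR (Fluidigm array), housekeeping-normalized; bidirectional fit relative to DMSO baseline.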

[7] = read-out: Ezrin (EZR), EZR (gene 7430); test: LTEA_HepaRG_EZR: Life Technologies and Expression Analysis (LTEA) Assay for Ezrin (EZR) using HepaRG (AID 2283491)
Method in brief: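 Read-out is EZR transcript level by qRT-PCR, normalized to three housekeeping genes and fitted bidirectionally against the DMSO control. Human HepaRG cells received test chemicals for 48 h at eight half-log concentrations up to 100 uM in 0.5% DMSO.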

[8] = read-out: Cytochrome P450 3A7 (Homo sapiens) (UniProt P24462); test: LTEA_HepaRG_CYP3A7: Life Technologies and Expression Analysis (LTEA) Assay for CYP3A7 using HepaRG (AID 2283492)
Method in brief: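 CYP3A7 transcript measured by qRT-PCR (ACTB, GAPDH, POLR2A normalization) after 48 h chemical exposure of HepaRG cells in duplicate. Eight half-log concentrations, maximum 100 uM, 0.5% DMSO vehicle; bidirectional curve fitting against DMSO baseline.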

CYP3A5 (gene 1577) = test: LTEA_HepaRG_CYP3A5: Life Technologies and Expression Analysis (LTEA) Assay for CYP3A5 using HepaRG (AID 2283493)
Method in brief: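 Readout was CYP3A5 mRNA by qRT-PCR. HepaRG cultures were exposed for 48 h in serum-free induction medium to chemicals at up to 100 uM, and responses were fitted in both directions relative to DMSO vehicle.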

[9] = read-out: Fatty Acid-Binding Protein 1 (FABP1), FABP1 (gene 2168); test: LTEA_HepaRG_FABP1: Life Technologies and Expression Analysis (LTEA) Assay for Fatty Acid-Binding Protein 1 (FABP1) using HepaRG (AID 2283494)
Method in brief: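 qRT-PCR readout of FABP1 transcript (normalized to three housekeeping genes) after 48 h chemical exposure of HepaRG cells; eight concentrations, half-log steps, max 100 uM, 0.5% DMSO vehicle; gain or loss fitted relative to DMSO baseline.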

[10] = read-out: Cytochrome P450 4A22 (Homo sapiens) (UniProt Q5TCH4); test: LTEA_HepaRG_CYP4A22: Life Technologies and Expression Analysis (LTEA) Assay for Cytochrome P450 4A22 (CYP4A22) using HepaRG (AID 2283495)
Method in brief: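 Gene expression measured by qRT-PCR against three housekeeping genes (ACTB, GAPDH, POLR2A), with gain or loss fitted relative to 0.5% DMSO vehicle. HepaRG cultures received 48 h chemical treatment, top concentration 100 uM, half-log steps, duplicate wells.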

[11] = read-out: Cytochrome P450 7A1 (Homo sapiens) (UniProt P22680); test: LTEA_HepaRG_CYP7A1: Life Technologies and Expression Analysis (LTEA) Assay for Cytochrome P450 7A1 (CYP7A1) using HepaRG (AID 2283496)
Method in brief: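 Using 0.5% DMSO as vehicle and baseline, chemicals were tested in duplicate over an 8-point range from 100 uM on HepaRG cells for 48 h; qRT-PCR signals were normalised to ACTB, GAPDH and POLR2A.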

[12] = read-out: Glutathione S-Transferase (GSTA2), GSTA2 (gene 2939); test: LTEA_HepaRG_GSTA2: Life Technologies and Expression Analysis (LTEA) Assay for Glutathione S-Transferase (GSTA2) using HepaRG (AID 2283497)
Method in brief: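 qRT-PCR readout of GSTA2 transcript, normalized to three housekeeping genes, fitted bidirectionally against 0.5% DMSO baseline. Differentiated HepaRG cells received compound for 48 h at 8 concentrations (top 100 uM, half-log steps).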

[13] = read-out: growth arrest and DNA damage 45 (GADD45G), GADD45G (gene 10912); test: LTEA_HepaRG_GADD45G: Life Technologies and Expression Analysis (LTEA) Assay for growth arrest and DNA damage 45 (GADD45G) using HepaRG (AID 2283499)
Method in brief: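 GADD45G transcript level by qRT-PCR (housekeeping-normalized: ACTB, GAPDH, POLR2A) after 48 h chemical treatment of a single HepaRG lot in serum-free induction medium; eight-point half-log series up to 100 uM in 0.5% DMSO, duplicates, up- or down-regulation scored.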

[14] = read-out: cysteine-aspartic acid protease (CASP8), CASP8 (gene 841); test: LTEA_HepaRG_CASP8: Life Technologies and Expression Analysis (LTEA) Assay for cysteine-aspartic acid protease (CASP8) using HepaRG (AID 2283480)
Method in brief: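 qRT-PCR readout of CASP8 mRNA, normalized to three housekeeping genes, after 48 h chemical exposure of HepaRG cells; 8-point half-log series, top 100 uM, 0.5% DMSO vehicle. Bidirectional curve fitting against DMSO baseline.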

Measured: AC50

Cytochrome P450 3A7 (Homo sapiens), sequence (P24462 whole entry, looked up): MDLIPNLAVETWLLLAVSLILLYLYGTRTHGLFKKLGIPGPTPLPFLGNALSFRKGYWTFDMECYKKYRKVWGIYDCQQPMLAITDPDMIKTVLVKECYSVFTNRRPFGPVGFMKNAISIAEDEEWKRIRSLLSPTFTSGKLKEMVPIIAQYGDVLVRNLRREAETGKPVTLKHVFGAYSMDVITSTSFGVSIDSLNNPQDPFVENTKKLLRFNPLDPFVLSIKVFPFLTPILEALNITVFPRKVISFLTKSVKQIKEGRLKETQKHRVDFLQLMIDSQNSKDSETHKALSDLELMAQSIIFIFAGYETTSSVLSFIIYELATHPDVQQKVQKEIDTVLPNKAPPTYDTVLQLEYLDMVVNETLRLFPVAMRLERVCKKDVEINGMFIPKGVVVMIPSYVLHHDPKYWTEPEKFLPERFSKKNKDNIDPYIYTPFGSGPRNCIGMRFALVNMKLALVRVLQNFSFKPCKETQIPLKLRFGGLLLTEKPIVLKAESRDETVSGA
Cytochrome P450 3A4 (Homo sapiens), sequence (P08684 whole entry, looked up): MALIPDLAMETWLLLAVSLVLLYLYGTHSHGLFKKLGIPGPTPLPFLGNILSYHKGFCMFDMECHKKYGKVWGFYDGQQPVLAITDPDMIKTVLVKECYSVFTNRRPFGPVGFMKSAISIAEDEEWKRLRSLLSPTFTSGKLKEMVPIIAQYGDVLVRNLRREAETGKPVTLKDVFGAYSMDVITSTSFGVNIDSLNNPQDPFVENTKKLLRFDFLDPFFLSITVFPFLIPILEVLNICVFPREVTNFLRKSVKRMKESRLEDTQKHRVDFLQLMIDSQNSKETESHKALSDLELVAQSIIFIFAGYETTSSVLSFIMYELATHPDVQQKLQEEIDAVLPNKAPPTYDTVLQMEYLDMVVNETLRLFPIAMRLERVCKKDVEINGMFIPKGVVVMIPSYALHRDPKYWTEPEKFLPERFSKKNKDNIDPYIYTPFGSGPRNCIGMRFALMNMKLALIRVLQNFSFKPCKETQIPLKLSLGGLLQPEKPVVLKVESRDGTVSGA
Cytochrome P450 2C19 (Homo sapiens), sequence (P33261 whole entry, looked up): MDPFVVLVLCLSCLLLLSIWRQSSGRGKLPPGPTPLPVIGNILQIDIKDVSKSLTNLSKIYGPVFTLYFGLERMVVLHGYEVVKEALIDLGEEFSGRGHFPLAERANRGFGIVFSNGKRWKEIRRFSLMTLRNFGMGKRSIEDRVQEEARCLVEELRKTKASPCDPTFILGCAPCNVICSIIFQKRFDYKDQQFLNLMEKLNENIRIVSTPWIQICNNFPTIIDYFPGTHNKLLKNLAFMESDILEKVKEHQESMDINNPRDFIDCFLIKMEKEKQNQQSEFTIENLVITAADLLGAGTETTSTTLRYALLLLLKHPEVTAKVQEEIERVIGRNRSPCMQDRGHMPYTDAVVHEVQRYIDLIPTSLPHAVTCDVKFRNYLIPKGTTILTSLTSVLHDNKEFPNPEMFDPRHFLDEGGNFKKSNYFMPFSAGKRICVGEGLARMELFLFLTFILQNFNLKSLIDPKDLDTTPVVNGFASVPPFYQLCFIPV

O=C(NC(=O)c1c(F)cccc1F)Nc1ccc(OC(F)(F)C(F)OC(F)(F)F)c(Cl)c1 (stereo not drawn)
inactive: [1] | [2] | CYP2C8 (gene 1558) | CYP2C9 (gene 1559) | CYP2E1 (gene 1571) | CYP4A11 (gene 1579) | [3] | [4] | [5] | [6] | [7] | [8] | CYP3A5 (gene 1577) | [9] | [10] | [11] | [12] | [13]

O=[N+]([O-])c1c(Cl)c(Cl)c(Cl)c(Cl)c1Cl
active: [1] 5.88 µM | CYP2E1 (gene 1571) 34.3 µM | [9] 50 µM
inactive: [14] | [2] | CYP2C8 (gene 1558) | CYP2C9 (gene 1559) | [3] | [4] | [5] | [6] | [7] | [8] | CYP3A5 (gene 1577) | [10] | [11] | [12] | [13]

CC1(C)C(C=C(Cl)Cl)C1C(=O)OC(C#N)c1ccc(F)c(Oc2ccccc2)c1 (stereo not drawn)
active: [1] 18.4 µM | [2] 20.7 µM | CYP2C8 (gene 1558) 17.1 µM | CYP2C9 (gene 1559) 14 µM | CYP2E1 (gene 1571) 55.3 µM | [3] 10.9 µM | [5] 61.4 µM
inactive: CYP4A11 (gene 1579) | [4] | [6] | [7] | [8] | CYP3A5 (gene 1577) | [9] | [10] | [11] | [12] | [13]

COP(=S)(OC)Oc1ccc([N+](=O)[O-])cc1
inactive: CYP2C8 (gene 1558) | CYP2C9 (gene 1559) | CYP2E1 (gene 1571) | CYP4A11 (gene 1579) | [3] | [4] | [5] | [6] | [7] | [8] | CYP3A5 (gene 1577) | [9] | [10] | [11] | [13]
active: [1] 15.7 µM | [2] 50 µM

COc1nn(CSP(=S)(OC)OC)c(=O)s1
active: [1] 4.94 µM | [2] 10.6 µM
inactive: [14] | CYP2C8 (gene 1558) | CYP2C9 (gene 1559) | CYP2E1 (gene 1571) | CYP4A11 (gene 1579) | [3] | [4] | [5] | [6] | [7] | [8] | CYP3A5 (gene 1577) | [9] | [10] | [11] | [12] | [13]

CC[C@H](C)[C@H]1O[C@]2(C=C[C@@H]1C)C[C@@H]1C[C@@H](C/C=C(\C)[C@@H](O[C@H]3C[C@H](OC)[C@@H](O[C@H]4C[C@H](OC)[C@@H](O)[C@H](C)O4)[C@H](C)O3)[C@@H](C)/C=C/C=C3\CO[C@@H]4[C@H](O)C(C)=C[C@@H](C(=O)O1)[C@]34O)O2 (tested in a mixture with another compound)
active: [1] 11 µM | [2] 11.6 µM | CYP2C8 (gene 1558) 14.1 µM | CYP2C9 (gene 1559) 7.85 µM | CYP2E1 (gene 1571) 8.08 µM | CYP4A11 (gene 1579) 7.39 µM | [3] 10 µM | [4] 10.1 µM | [5] 48.4 µM | [7] 7.92 µM | CYP3A5 (gene 1577) 6 µM | [9] 8.68 µM | [10] 10.2 µM | [11] 15 µM | [12] 7.88 µM
inactive: [6] | [8] | [13]
